Measurements published in PubChem BioAssay.
Records with an inconclusive call do not appear. The source made the active and inactive calls.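 The calls were made as follows, unless noted: active = growth inhibition above 25% in both replicates, a cutoff set 3 SD above the mean; inconclusive = above 25% in only one replicate; inactive = the rest.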

Columns and labels:
[1] = OD615 S. cerevisiae growth inhibition, permissive medium, pilot counter-assay, permissive growth control for S. cerevisiae lifespan shortening project (AID 705); conditions: OD615, 24 h, at 10 µM, active compounds read high
[2] = Restrictive medium S. cerevisiae growth inhibition, OD615, pilot screen of yeast lifespan reduction project, restrictive growth control (AID 706;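 active = growth inhibition above a set limit, 3 SD over mean compound inhibition, in both replicates, cut at about 43% in these data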;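 also: modified DeaD lifespan yeast strain shifted to restrictive glucose medium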); conditions: OD615, 48 h, at 10 µM, active compounds read high
[3] = viability gain of MRP-1-high H69AR cells under doxorubicin, pilot screen, MRP-1 activator project, CellTiter-Glo, duplicate (AID 807;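 active = viability increase at or above a cutoff of the median across tested compounds plus 3 SD, cut at about 8.5% in these data, passing the limit was not always enough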;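 also: compound pretreatment 18-22 h then 72 h combined with doxorubicin; 0% = doxorubicin alone and 100% = vehicle without doxorubicin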); conditions: H69AR viability with doxorubicin, CellTiter-Glo luminescence; at 10 µM; active compounds read high
[4] = growth suppression of beta-catenin knockout HCT116, pilot screen, human colon tumor cells (AID 823;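 active = cell viability at or below a set limit in both duplicate runs, the limit being the all-compound median minus 4 SD, cut at about 23% in these data, passing the limit was not always enough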;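 also: 0% = wells killed by 20 µM Hyamine and 100% = untreated DMSO cell wells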); conditions: CellTiter-Glo, 60 h, at 10 µM, active compounds read low
[5] = growth suppression of PTEN-deleted HCT116, pilot screen, cell-based, HCT116 clonal line, CellTiter-Glo (AID 824;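 active = viability at or below 27.92% in each of two runs, the all-compound median minus 4 SD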;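 also: 0% = 20 µM Hyamine control and 100% = vehicle cell control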); conditions: 60 h, at 10 µM, active compounds read low
[6] = RAM signaling pathway blockade in yeast – S. cerevisiae, Pdr1DBD-CYC8 efflux-inhibited sensitized strain, primary screen (AID 1298;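 active = RAM network inhibition above 8.4% in each of two replicates, 3 SD over the compound average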;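 also: 0% = DMSO untreated cells without growth and 100% = 10 µM 1-NA-PP1 full growth; higher means more yeast growth rescued from 5-FOA killing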); conditions: S. cerevisiae cbk1-as DSE1-URA3 strain, 5-FOA growth OD615, 2 d; at 50 µM; active compounds read high

CCOC(=O)N1CCN(C(=O)c2ccc(N3C(=O)c4ccccc4C3=O)cc2)CC1
inactive: growth inhibition [1] -3.96% | growth inhibition [2] -15.2% | viability increase [3] -2.58% | viability [4] 99% | viability [5] 93.6% | RAM network inhibition [6] 4.06%

Cn1c(Cn2c(=O)sc3ccccc32)nnc1SCC(=O)Nc1ccc(F)cc1
inactive: growth inhibition [1] -6.3% | growth inhibition [2] -13.1% | viability increase [3] -0.7% | viability [4] 105% | viability [5] 97.8% | RAM network inhibition [6] 5.95%

COc1ccccc1-c1cc(C(F)(F)F)nc(N2CCOCC2)n1
inactive: growth inhibition [1] -8.95% | growth inhibition [2] -13.9% | viability increase [3] -0.29% | viability [4] 78.8% | viability [5] 82.5% | RAM network inhibition [6] 7.23%

Cc1ccc(C2CC(=O)NC(SCCC(C)C)=C2C#N)cc1 (centres undefined)
inactive: growth inhibition [1] -9.08% | growth inhibition [2] -2.19% | viability increase [3] -4.1% | viability [4] 96.8% | viability [5] 78.9% | RAM network inhibition [6] 9.74%

CCCSc1nc2c(cnn2-c2ccccc2)c(=O)[nH]1
inactive: growth inhibition [1] -12.6% | growth inhibition [2] -17.8% | viability increase [3] -0.89% | viability [4] 105% | viability [5] 95.7% | RAM network inhibition [6] -0.83%

Cc1ccc(OCC(=O)Nc2ccc(O)c(-c3nc4ccccc4o3)c2)cc1
inactive: growth inhibition [1] -10% | growth inhibition [2] -14.9% | viability increase [3] -7.57% | viability [4] 38.8% | viability [5] 54% | RAM network inhibition [6] 2.6%

O=C(CSc1oc(-c2ccccc2)nc1S(=O)(=O)c1ccc(F)cc1)NCC1CCCO1 (centres undefined)
inactive: growth inhibition [1] 4.64% | growth inhibition [2] 0.925% | viability increase [3] -3.53% | viability [4] 86.3% | viability [5] 89% | RAM network inhibition [6] 2.32%

CCOC(=O)CNc1nc(C(C)(C)C)nc2c1nnn2Cc1ccccc1Cl
inactive: growth inhibition [1] 1.73% | growth inhibition [2] -3.68% | viability increase [3] -1.19% | viability [4] 78% | viability [5] 76.2% | RAM network inhibition [6] 9.74%

c1ccc(-c2nc(CSc3nnnn3-c3ccccc3)cs2)cc1
inactive: growth inhibition [1] -8.04% | growth inhibition [2] -0.095% | viability increase [3] -2.18% | viability [4] 99.5% | viability [5] 93.4% | RAM network inhibition [6] 7.98%

O=C1CCC(C(=O)NC2(C(=O)NC3CCCCC3)CCCCC2)N1 (centres undefined)
inactive: growth inhibition [1] -0.36% | growth inhibition [2] -2.28% | viability increase [3] 0.85% | viability [4] 99.6% | viability [5] 104% | RAM network inhibition [6] 1%

CCOC(=O)c1c(C)[nH]c(C(=O)COc2ccc3c(c2)OCO3)c1C
inactive: growth inhibition [1] 1.84% | growth inhibition [2] -1.24% | viability increase [3] -2.79% | viability [4] 91.2% | viability [5] 87.5% | RAM network inhibition [6] 5.07%

Cc1cc(C)cc(NC(=O)CSc2nnc(Cn3c(=O)sc4ccccc43)n2C)c1
inactive: growth inhibition [1] -6.84% | growth inhibition [2] -21.8% | viability increase [3] -2.93% | viability [4] 98.2% | viability [5] 94.9% | RAM network inhibition [6] 1.37%

COc1cc(OC)c(NS(=O)(=O)c2coc(C(N)=O)c2)cc1Cl
inactive: growth inhibition [1] -4.63% | growth inhibition [2] -4.55% | viability increase [3] -3.53% | viability [4] 105% | viability [5] 95.8% | RAM network inhibition [6] 6.88%

O=C(c1cccs1)N(C(=O)c1cccs1)c1ccccn1
inactive: growth inhibition [1] -5.4% | growth inhibition [2] -6.32% | viability increase [3] -1.11% | viability [4] 96.8% | viability [5] 102% | RAM network inhibition [6] 4.17%

COc1ccc(C)cc1NS(=O)(=O)c1cccc2nonc12
inactive: growth inhibition [1] -8.6% | growth inhibition [2] -10.6% | viability increase [3] -3.24% | viability [4] 95.8% | viability [5] 94.3% | RAM network inhibition [6] 4.42%

O=C(CSc1nnc(Cn2c(=O)sc3ccccc32)n1-c1ccccc1)N1CCCC1
inactive: growth inhibition [1] -8.58% | growth inhibition [2] -14.4% | viability increase [3] -1.4% | viability [4] 97.1% | viability [5] 97% | RAM network inhibition [6] 2.12%

COc1ccccc1-c1nc(-c2ccc(Br)cc2)no1
inactive: growth inhibition [1] 4.16% | growth inhibition [2] -2.73% | viability increase [3] -3.88% | viability [4] 84.2% | viability [5] 94.1% | RAM network inhibition [6] 5.02%

CCCOCCOC(=O)c1[nH]c2c(c1C)C(=O)CC(c1cc(OC)ccc1OC)C2 (centres undefined)
active: viability [4] 17.3% | viability [5] 20.6%
inactive: growth inhibition [1] -12.2% | growth inhibition [2] -4.79% | viability increase [3] -4.21% | RAM network inhibition [6] 8.16%

COc1cc(C(=O)NCCc2cn3ccc(C)cc3n2)cc(OC)c1OC
inactive: growth inhibition [1] -4.97% | growth inhibition [2] 4.06% | viability increase [3] -4.28% | viability [4] 96.5% | viability [5] 95.9% | RAM network inhibition [6] 2.94%
